# Source: PubChem (NMMLSC)
# Rab7 wt GTP bind = dog Rab7 wildtype GTP binding, inhibitors and activators. GST-Rab7 beads, fluorescent GTP binding, flow cytometry; actives lie on both sides; untreated = 100%, excess cold GTP = 0%. GTP binding activity (percent of control), % at 10 µM. 190,000 tested, 0.055% active. AID 758;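 active = fluorescent GTP binding to Rab7 beads changed by at least 20 points from the 100% baseline, either direction, mostly lower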;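 also: median green fluorescence of bound Bodipy-FL-GTP per Rab7 bead population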
# Cdc42 wt = human Cdc42 wildtype GTP binding change, either direction. percent activity (GTP binding), % at 10 µM. P60953. 190,000 tested, 0.2% active. AID 761. GST-Cdc42 beads, Bodipy-GTP binding, flow cytometry; actives lie on both sides;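 active = percent activity GTP binding at least 20 points away from the 100% baseline, either down as inhibitor or up as activator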;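 also: median bead fluorescence of bound Bodipy-FL-GTP at 100 nM; 0% = excess unlabeled GTP control and 100% = no compound control; below 100% means less GTP binding so inhibitor and above means activator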
# Rac1 wt GTP bind = alters GTP binding to wildtype human Rac1; GST-Rac1 beads, fluorescent GTP binding, flow cytometry; actives lie on both sides; 0 = cold GTP competed, 100 = untreated; GTP binding activity (% of control), % at 10 µM; 190,000 tested, 0.27% active; AID 757;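 active = GTP binding activity at least 20 points away from the 100% control level, either lower or higher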
# Rac1 act GTP bind = modulators of GTP binding to human Rac1 activated mutant. P63000. GST-Rac1 activated beads, fluorescent GTP binding, flow cytometry; actives lie on both sides; 100% means binding = to untreated wells. percent activity (GTP binding), % at 10 µM. 190,000 tested, 0.11% active;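 active = GTP binding at least 20 percentage points away from the 100% baseline, in either direction, so actives lie on both sides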
# Rab2A wt mod = changes GTP binding to wildtype dog Rab2A, up or down; GST-Rab2 wt beads, Bodipy-GTP binding, flow cytometry; P61105; AID 760; GTP binding activity, % at 10 µM; 190,000 tested, 0.19% active;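 active = GTP binding activity at least 20 points away from 100%, either lowered or raised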;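 also: 0% = beads with excess unlabeled GTP and 100% = no-compound control corrected for plate trend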
# HRas wt GTP = modulators of GTP binding to human HRas wildtype. 190,000 tested, 0.14% active. GTP binding activity, % at 10 µM. GST-Ras wt beads, Bodipy-FL-GTP binding, flow cytometry; actives lie on both sides. P01112. AID 759;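 active = GTP binding activity at least 20% away from the 100% baseline, either lowered as inhibitor or raised as activator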;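 also: 0% = unlabeled GTP competition control and 100% = no-compound control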
# Target sequence (P01112 whole entry, looked up): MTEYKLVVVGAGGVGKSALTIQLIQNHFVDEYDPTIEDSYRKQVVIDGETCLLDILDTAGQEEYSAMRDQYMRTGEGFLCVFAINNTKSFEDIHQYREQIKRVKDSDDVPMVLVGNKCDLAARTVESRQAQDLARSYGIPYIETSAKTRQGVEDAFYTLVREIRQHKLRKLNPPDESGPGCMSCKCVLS
# * = called active by the depositor; [ ] = another dose, or the depositor's remark. Most compounds without a hit are left out; they make up all but 0.37% or so of the library.
SMILES,Rab7 wt GTP bind,Cdc42 wt,Rac1 wt GTP bind,Rac1 act GTP bind,Rab2A wt mod,HRas wt GTP
Cc1nc2c(=O)n(C)c(=O)nc-2n(C)n1,87,77*,106,82,85,88
O=c1[nH]c(=S)[nH]c(O)c1N=Nc1ccc2c(c1)OCO2,97,91,94,92,94,93
Cc1cc(C)cc(N2C(=O)NC(=O)/C(=C\C=C\c3ccco3)C2=O)c1,88,78*,78*,84,83,85
COc1ccc(-c2cc(=NCCCCCC(=O)O)c3cc(C)ccc3o2)cc1,93,69*,71*,88,70*,73*
OC1CCCCC1N1CCC(c2ccccc2)CC1 (configuration not stated),101,103,100,102,101,100
Cc1sc(-n2c(C)cc(C=C3C(=O)NC(=O)NC3=O)c2C)c(C#N)c1C,89,81,79*,78*,82,85
Cc1cc(/C=C2\C(=O)NC(=O)N(c3ccc(Cl)cc3)C2=O)c(C)n1-c1sc2c(c1C#N)CCCC2,96,93,99,86,91,94
COCCCn1c(N)c(C(=O)Nc2sc3c(c2C(=O)OC)CCCC3)c2nc3ccccc3nc21,84,67*,84,82,66*,65*
Cc1ccc(C2SCC(=O)Nc3c2c(=O)[nH]n3C2CCOC(C)(C)C2)cc1 (configuration not stated),101,102,102,98,101,100
Clc1ccc(OCC#CCN2CCCCCC2)cc1,103,95,98,94,96,97
CN1C(=O)N(C)C(=O)C2(Cc3c(ccc4ccccc34)N(C)C2)C1=O,96,86,86,79*,91,96
CCC1(c2ccccc2)C(=O)N(COC)C(=O)N(COC)C1=O,103,100,103,96,100,103
